Reference: the supplement of paper PMC10849652
Of roughly 8,800 targets only a part is listed; those with a hit were picked by preference. About 0.5% of all pairs of compound and target were hits. Values without a mark were called inactive.

Legend:
Assay in all cases: log2 fold change, soluble protein after heating vs DMSO (PISA); higher = thermal stabilisation; K562 lysate, 10 uM; active = over 0.2 and 3.5 SD of the protein, either way, in both replicates (recomputed)
alvocidib = compound: CN1CC[C@H](c2c(O)cc(O)c3c(=O)cc(-c4ccccc4Cl)oc23)[C@H](O)C1 [alvocidib]
Procedure, shortened: (§1)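 K562 pellets were dounce-homogenised in PBS pH 7.4 with 1 mM MgCl2, and the crude extract at 1 mg/mL protein was treated with 10 μM compound for 30 min. Aliquots were heated for 3 min across 48°C-58°C, pooled, and brought to 0.5% NP-40 at 4°C; soluble protein was the supernatant after 21,000xg for 90 min. Soluble protein was quantified by TMTpro 16plex LC-MS/MS with channel sums equalised, and reported as log2 fold change in thermal stability against DMSO controls, with values from duplicates.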

Tubastatin A = compound: CN1CCc2c(c3ccccc3n2Cc2ccc(C(=O)NO)cc2)C1 [Tubastatin A]
Procedure, shortened: as §1

[1] = compound: CNC(=O)C1=CC=CC=C1NC2=NC(=NC=C2Cl)NC3=C(C=C(C=C3)N4CCOCC4)OC
Procedure, shortened: as §1

defactinib = compound: CNC(=O)c1ccc(Nc2ncc(C(F)(F)F)c(NCc3nccnc3N(C)S(C)(=O)=O)n2)cc1 [defactinib]
Procedure, shortened: as §1

[2] = compound: CNc1nc(-c2ccc3c(N)n[nH]c3c2)cc(N2C[C@@H](C(=O)NC3CCCCC3)CC[C@H]2C)n1
Procedure, shortened: as §1

encorafenib = compound: COC(=O)N[C@@H](C)CNc1nccc(-c2cn(C(C)C)nc2-c2cc(Cl)cc(NS(C)(=O)=O)c2F)n1 [encorafenib]
Procedure, shortened: as §1

[3] = compound: COC(=O)[C@H](CCSC)NC(=O)C1=C(C=C(C=C1)NC[C@H](CS)N)C2=CC=CC=C2
Procedure, shortened: as §1

alisertib = compound: COc1cc(Nc2ncc3c(n2)-c2ccc(Cl)cc2C(c2c(F)cccc2OC)=NC3)ccc1C(=O)O [alisertib]
Procedure, shortened: as §1

[4] = compound: COc1cc2nc(-c3cc(F)ccc3O)nc(N[C@@H]3CNC[C@H]3C(C)(C)O)c2cc1OC
Procedure, shortened: as §1

gefitinib = compound: COc1cc2ncnc(Nc3ccc(F)c(Cl)c3)c2cc1OCCCN1CCOCC1 [gefitinib]
Procedure, shortened: as §1

WRNIP1 (UniProt Q96S55)
Sequence of UniProt Q96S55 (Q96S55 whole entry, looked up): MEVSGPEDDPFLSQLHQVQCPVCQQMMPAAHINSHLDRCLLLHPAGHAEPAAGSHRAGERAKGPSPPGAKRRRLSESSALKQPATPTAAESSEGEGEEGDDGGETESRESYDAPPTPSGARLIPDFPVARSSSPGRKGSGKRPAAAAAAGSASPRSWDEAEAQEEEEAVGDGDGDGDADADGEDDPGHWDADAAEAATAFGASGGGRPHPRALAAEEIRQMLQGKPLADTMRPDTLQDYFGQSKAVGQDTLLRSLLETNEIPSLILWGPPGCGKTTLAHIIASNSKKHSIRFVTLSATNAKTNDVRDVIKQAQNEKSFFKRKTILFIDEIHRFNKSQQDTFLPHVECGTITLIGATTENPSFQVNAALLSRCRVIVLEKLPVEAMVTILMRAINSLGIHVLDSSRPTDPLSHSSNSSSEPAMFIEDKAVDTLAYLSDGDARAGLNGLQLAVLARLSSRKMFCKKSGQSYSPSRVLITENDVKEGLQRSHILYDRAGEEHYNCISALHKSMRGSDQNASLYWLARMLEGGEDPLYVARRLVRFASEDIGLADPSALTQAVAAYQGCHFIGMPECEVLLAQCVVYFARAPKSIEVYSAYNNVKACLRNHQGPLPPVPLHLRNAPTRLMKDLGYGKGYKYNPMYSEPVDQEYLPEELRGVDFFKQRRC
log2 fold change (alvocidib): 0.005 | log2 fold change (Tubastatin A): -0.229 | log2 fold change [1]: 0.01 | log2 fold change (defactinib): 0.01 | log2 fold change [2]: -0.044 | log2 fold change (encorafenib): 0.024 | log2 fold change [3]: 0.222 (active) | log2 fold change (alisertib): -0.022 | log2 fold change [4]: -0.014 | log2 fold change (gefitinib): 0.033

USP48 isoform 8 (UniProt Q86UV5)
Sequence of UniProt Q86UV5 (Q86UV5 whole entry, looked up): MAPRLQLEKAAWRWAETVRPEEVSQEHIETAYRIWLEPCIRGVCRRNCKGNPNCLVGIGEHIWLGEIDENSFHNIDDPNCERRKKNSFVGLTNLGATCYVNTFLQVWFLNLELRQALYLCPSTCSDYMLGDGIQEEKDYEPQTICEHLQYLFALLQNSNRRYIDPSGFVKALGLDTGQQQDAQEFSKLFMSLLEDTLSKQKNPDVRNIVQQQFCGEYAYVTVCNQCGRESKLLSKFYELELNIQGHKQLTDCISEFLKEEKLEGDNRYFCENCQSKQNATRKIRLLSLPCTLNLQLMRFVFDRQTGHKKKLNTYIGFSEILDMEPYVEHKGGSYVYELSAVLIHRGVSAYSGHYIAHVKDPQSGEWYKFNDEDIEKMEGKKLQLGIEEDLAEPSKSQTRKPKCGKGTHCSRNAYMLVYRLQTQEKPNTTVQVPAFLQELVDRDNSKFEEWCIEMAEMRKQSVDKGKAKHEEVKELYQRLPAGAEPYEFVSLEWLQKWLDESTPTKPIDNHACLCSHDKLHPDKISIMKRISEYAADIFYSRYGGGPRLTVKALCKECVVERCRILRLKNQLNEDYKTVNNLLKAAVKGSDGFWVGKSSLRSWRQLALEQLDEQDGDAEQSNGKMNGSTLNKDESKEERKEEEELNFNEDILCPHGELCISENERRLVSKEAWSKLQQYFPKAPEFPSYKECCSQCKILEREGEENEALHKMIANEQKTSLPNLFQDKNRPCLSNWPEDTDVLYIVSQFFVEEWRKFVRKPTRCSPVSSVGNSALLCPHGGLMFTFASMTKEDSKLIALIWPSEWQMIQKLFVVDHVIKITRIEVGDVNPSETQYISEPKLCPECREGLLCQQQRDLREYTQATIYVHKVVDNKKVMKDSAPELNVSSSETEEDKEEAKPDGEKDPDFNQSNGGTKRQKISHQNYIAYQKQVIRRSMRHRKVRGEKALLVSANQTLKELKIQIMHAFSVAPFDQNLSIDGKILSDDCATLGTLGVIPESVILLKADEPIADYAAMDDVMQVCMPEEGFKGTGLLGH
log2 fold change (alvocidib): 0.006 | log2 fold change (Tubastatin A): -0.119 | log2 fold change [1]: 0.019 | log2 fold change (defactinib): -0.012 | log2 fold change [2]: 0.011 | log2 fold change (encorafenib): -0.003 | log2 fold change [3]: 0.14 | log2 fold change (alisertib): -0.016 | log2 fold change [4]: 0.003 | log2 fold change (gefitinib): -0.018

YME1L1 (UniProt Q96TA2)
log2 fold change (alvocidib): 0.018 | log2 fold change (Tubastatin A): 0.048 | log2 fold change [1]: 0.011 | log2 fold change (defactinib): 0.018 | log2 fold change [2]: -0.061 | log2 fold change (encorafenib): 0.05 | log2 fold change [3]: -0.301 (active) | log2 fold change (alisertib): -0.016 | log2 fold change [4]: 0.028 | log2 fold change (gefitinib): 0.042

ZFPM1 (UniProt Q8IX07)
log2 fold change (alvocidib): 0.014 | log2 fold change (Tubastatin A): 0.024 | log2 fold change [1]: -0.022 | log2 fold change (defactinib): 0 | log2 fold change [2]: 0.007 | log2 fold change (encorafenib): 0.072 | log2 fold change [3]: -0.009 | log2 fold change (alisertib): -0.011 | log2 fold change [4]: 0.018 | log2 fold change (gefitinib): -0.006

YTHDC2 (UniProt Q9H6S0)
log2 fold change (alvocidib): 0.05 | log2 fold change (Tubastatin A): -0.084 | log2 fold change [1]: 0.038 | log2 fold change (defactinib): 0.048 | log2 fold change [2]: -0.008 | log2 fold change (encorafenib): 0.04 | log2 fold change [3]: 0.05 | log2 fold change (alisertib): -0.026 | log2 fold change [4]: -0.029 | log2 fold change (gefitinib): -0.004

ZC3HC1 (UniProt Q86WB0)
log2 fold change (alvocidib): 0.049 | log2 fold change (Tubastatin A): -0.101 | log2 fold change [1]: 0.018 | log2 fold change (defactinib): -0.015 | log2 fold change [2]: 0.034 | log2 fold change (encorafenib): -0.001 | log2 fold change [3]: 0.078 | log2 fold change (alisertib): 0.022 | log2 fold change [4]: -0.013 | log2 fold change (gefitinib): 0.024

VRK2 (UniProt Q86Y07)
log2 fold change (alvocidib): 0.503 (active) | log2 fold change (Tubastatin A): -0.017 | log2 fold change [1]: 0.067 | log2 fold change (defactinib): 0.156 | log2 fold change [2]: -0.044 | log2 fold change (encorafenib): -0.068 | log2 fold change [3]: 0.032 | log2 fold change (alisertib): -0.033 | log2 fold change [4]: 0.008 | log2 fold change (gefitinib): -0.08

ZC3H11A (UniProt O75152)
log2 fold change (alvocidib): 0.098 | log2 fold change (Tubastatin A): -0.077 | log2 fold change [1]: 0.076 | log2 fold change (defactinib): -0.066 | log2 fold change [2]: -0.023 | log2 fold change (encorafenib): 0.045 | log2 fold change [3]: 0.078 | log2 fold change (alisertib): 0.019 | log2 fold change [4]: 0.09 | log2 fold change (gefitinib): 0.034

WAS (UniProt P42768)
log2 fold change (alvocidib): -0.028 | log2 fold change [1]: 0.032 | log2 fold change [2]: 0.365 | log2 fold change (encorafenib): 0.004 | log2 fold change [3]: 0.08 | log2 fold change (alisertib): -0.041 | log2 fold change (gefitinib): 0.215

USP22 (UniProt Q9UPT9)
log2 fold change (alvocidib): 0.102 | log2 fold change (Tubastatin A): -0.044 | log2 fold change [1]: 0.034 | log2 fold change (defactinib): 0.017 | log2 fold change [2]: -0.027 | log2 fold change (encorafenib): -0.007 | log2 fold change [3]: 0.055 | log2 fold change (alisertib): 0.02 | log2 fold change (gefitinib): -0.011

XPOT (UniProt F5GYW6)
log2 fold change [4]: 0.121

UTRN isoform 2 (UniProt P46939)
log2 fold change (alvocidib): -0.084 | log2 fold change [1]: -0.166 | log2 fold change (encorafenib): -0.012 | log2 fold change [3]: -0.037

VASN (UniProt Q6EMK4)
log2 fold change (Tubastatin A): -0.161 | log2 fold change [1]: -0.087 | log2 fold change [2]: 0.096 | log2 fold change (encorafenib): 0.2 | log2 fold change [3]: 0.02

ZNF593 (UniProt O00488)
log2 fold change (alvocidib): -0.005 | log2 fold change (Tubastatin A): -0.07 | log2 fold change [1]: -0.135 | log2 fold change (defactinib): 0.044 | log2 fold change [2]: -0.011 | log2 fold change (encorafenib): -0.006 | log2 fold change [3]: -0.088 | log2 fold change [4]: 0.231

ULK3 isoform 4 (UniProt Q6PHR2)
log2 fold change (alvocidib): -0.014 | log2 fold change [1]: 0.004 | log2 fold change (defactinib): 0.039 | log2 fold change [2]: 0.016 | log2 fold change (encorafenib): -0.089 | log2 fold change [3]: -0.061 | log2 fold change [4]: 0.089

VARS (UniProt P26640)
log2 fold change (alvocidib): -0.003 | log2 fold change (Tubastatin A): -0.086 | log2 fold change [1]: 0.002 | log2 fold change (defactinib): 0.025 | log2 fold change [2]: -0.008 | log2 fold change (encorafenib): -0.008 | log2 fold change [3]: 0.16 | log2 fold change (alisertib): -0.02 | log2 fold change [4]: 0.003 | log2 fold change (gefitinib): -0.006

USP16 (UniProt Q9Y5T5)
Sequence of UniProt Q9Y5T5 (Q9Y5T5 whole entry, looked up): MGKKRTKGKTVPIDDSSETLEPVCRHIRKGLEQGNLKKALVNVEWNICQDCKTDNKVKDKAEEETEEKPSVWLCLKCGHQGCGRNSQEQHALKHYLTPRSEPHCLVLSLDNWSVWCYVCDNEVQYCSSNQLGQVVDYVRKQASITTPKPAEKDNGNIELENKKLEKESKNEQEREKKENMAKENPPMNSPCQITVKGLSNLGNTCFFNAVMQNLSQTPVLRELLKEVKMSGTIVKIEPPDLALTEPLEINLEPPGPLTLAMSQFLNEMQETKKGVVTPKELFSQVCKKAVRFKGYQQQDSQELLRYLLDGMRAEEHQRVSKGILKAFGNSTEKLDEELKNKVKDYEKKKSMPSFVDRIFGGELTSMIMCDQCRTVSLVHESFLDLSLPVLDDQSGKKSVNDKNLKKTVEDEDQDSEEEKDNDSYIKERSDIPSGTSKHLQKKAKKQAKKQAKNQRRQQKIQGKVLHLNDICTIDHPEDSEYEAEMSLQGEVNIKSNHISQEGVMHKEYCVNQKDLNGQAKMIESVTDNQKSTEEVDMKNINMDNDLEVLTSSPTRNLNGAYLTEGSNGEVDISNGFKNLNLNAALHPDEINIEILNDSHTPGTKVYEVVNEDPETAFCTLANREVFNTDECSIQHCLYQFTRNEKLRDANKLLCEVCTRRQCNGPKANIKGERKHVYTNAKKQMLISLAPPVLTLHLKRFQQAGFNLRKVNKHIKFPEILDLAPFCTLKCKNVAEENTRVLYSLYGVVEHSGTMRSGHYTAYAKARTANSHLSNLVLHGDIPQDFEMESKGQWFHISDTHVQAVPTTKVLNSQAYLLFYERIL
log2 fold change (alvocidib): 0.004 | log2 fold change (Tubastatin A): -0.118 | log2 fold change [1]: -0.011 | log2 fold change (defactinib): 0.035 | log2 fold change [2]: 0.008 | log2 fold change (encorafenib): 0.059 | log2 fold change [3]: 0.081 | log2 fold change (alisertib): -0.011 | log2 fold change [4]: -0.003 | log2 fold change (gefitinib): -0.013

ZDHHC17 (UniProt Q8IUH5)
log2 fold change (alvocidib): -0.44 | log2 fold change (Tubastatin A): 0.074 | log2 fold change (defactinib): -0.053 | log2 fold change [2]: -0.04 | log2 fold change (encorafenib): -0.044 | log2 fold change [3]: 0.183 | log2 fold change (alisertib): 0.037 | log2 fold change [4]: -0.032 | log2 fold change (gefitinib): 0.24

ZNF845 (UniProt Q96IR2)
log2 fold change (alvocidib): 0.011 | log2 fold change (Tubastatin A): -0.149 | log2 fold change [1]: 0.314 | log2 fold change (defactinib): -0.001 | log2 fold change [2]: 0.093 | log2 fold change (alisertib): -0.018 | log2 fold change [4]: 0.035 | log2 fold change (gefitinib): 0.035

UNC13A (UniProt Q9UPW8)
log2 fold change (alvocidib): -0.643 | log2 fold change [1]: -0.11 | log2 fold change (alisertib): -0.067 | log2 fold change (gefitinib): -0.076

VHL (UniProt P40337)
log2 fold change (alvocidib): -0.06 | log2 fold change (Tubastatin A): -0.117 | log2 fold change [1]: -0.009 | log2 fold change (defactinib): -0.034 | log2 fold change [2]: -0.047 | log2 fold change (encorafenib): 0.143 | log2 fold change [3]: -0.047 | log2 fold change (alisertib): 0.05 | log2 fold change (gefitinib): -0.029

WAC isoform 5 (UniProt Q9BTA9)
log2 fold change (Tubastatin A): -0.119 | log2 fold change [1]: -0.359 | log2 fold change [2]: -0.117

UNKL (UniProt E9PDK2)
log2 fold change (defactinib): -0.008 | log2 fold change [2]: -0.042 | log2 fold change (encorafenib): 0.044 | log2 fold change [3]: 0.106

WSB1 (UniProt Q9Y6I7)
log2 fold change (alvocidib): 0.184 | log2 fold change (Tubastatin A): -0.014 | log2 fold change [2]: 0.12

ZSWIM8 isoform 4 (UniProt A7E2V4)
log2 fold change (alvocidib): 0.078 | log2 fold change (Tubastatin A): 0.149 | log2 fold change [1]: -0.171 | log2 fold change (defactinib): 0.088 | log2 fold change [2]: -0.226 | log2 fold change (encorafenib): 0.035 | log2 fold change [3]: -0.071 | log2 fold change (alisertib): -0.034 | log2 fold change (gefitinib): -0.073

URGCP (UniProt Q8TCY9)
log2 fold change (Tubastatin A): 0.168 | log2 fold change (defactinib): -0.19 | log2 fold change [2]: -0.005 | log2 fold change (alisertib): 0.003 | log2 fold change (gefitinib): 0.006

ZFYVE19 isoform 3 (UniProt Q96K21)
log2 fold change [4]: -0.006

ZYG11A (UniProt Q6WRX3)
Sequence of UniProt Q6WRX3 (Q6WRX3 whole entry, looked up): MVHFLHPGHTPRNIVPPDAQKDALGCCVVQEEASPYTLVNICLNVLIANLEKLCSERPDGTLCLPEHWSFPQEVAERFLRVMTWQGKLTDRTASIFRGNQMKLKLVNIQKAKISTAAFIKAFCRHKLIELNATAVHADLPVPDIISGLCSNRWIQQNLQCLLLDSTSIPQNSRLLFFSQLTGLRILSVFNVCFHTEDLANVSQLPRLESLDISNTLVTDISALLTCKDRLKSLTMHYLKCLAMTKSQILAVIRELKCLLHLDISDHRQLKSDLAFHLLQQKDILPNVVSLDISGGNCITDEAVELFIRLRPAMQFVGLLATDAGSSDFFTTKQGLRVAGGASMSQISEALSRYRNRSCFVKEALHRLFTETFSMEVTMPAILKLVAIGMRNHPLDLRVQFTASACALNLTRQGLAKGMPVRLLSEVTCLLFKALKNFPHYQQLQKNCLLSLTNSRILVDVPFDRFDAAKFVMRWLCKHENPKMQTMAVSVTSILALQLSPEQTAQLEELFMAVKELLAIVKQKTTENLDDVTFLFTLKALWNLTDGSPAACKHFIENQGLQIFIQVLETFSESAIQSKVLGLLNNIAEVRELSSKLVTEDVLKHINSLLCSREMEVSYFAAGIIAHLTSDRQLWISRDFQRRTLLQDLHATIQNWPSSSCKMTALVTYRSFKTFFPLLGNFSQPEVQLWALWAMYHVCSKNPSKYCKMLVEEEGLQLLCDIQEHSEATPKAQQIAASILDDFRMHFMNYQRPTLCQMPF
log2 fold change (alvocidib): -0.18 | log2 fold change (Tubastatin A): 0.018 | log2 fold change [1]: -0.013 | log2 fold change (alisertib): -0.08 | log2 fold change [4]: 0.212 | log2 fold change (gefitinib): -0.029

WIPI1 (UniProt Q5MNZ9)
log2 fold change (alvocidib): -0.046 | log2 fold change (Tubastatin A): 0.013 | log2 fold change [1]: 0.036 | log2 fold change [2]: 0.099 | log2 fold change (encorafenib): -0.009 | log2 fold change [3]: 0.029 | log2 fold change (alisertib): -0.189 | log2 fold change [4]: 0.008 | log2 fold change (gefitinib): -0.017

ZNF281 (UniProt Q9Y2X9)
log2 fold change (Tubastatin A): -0.16 | log2 fold change [1]: 0.025 | log2 fold change [2]: 0.095

YLPM1 (UniProt P49750)
log2 fold change (alvocidib): 0.061 | log2 fold change (Tubastatin A): -0.041 | log2 fold change [1]: 0.01 | log2 fold change (defactinib): 0.041 | log2 fold change [2]: 0.131 | log2 fold change (encorafenib): 0.049 | log2 fold change [3]: -0.09 | log2 fold change (alisertib): -0.033 | log2 fold change [4]: 0 | log2 fold change (gefitinib): -0.086

YBEY (UniProt P58557)
log2 fold change [1]: -0.056 | log2 fold change (defactinib): 0.016 | log2 fold change [2]: -0.066 | log2 fold change (encorafenib): -0.037 | log2 fold change [3]: 0.071

ZNF346 (UniProt Q9UL40)
log2 fold change (alvocidib): 0.05 | log2 fold change (Tubastatin A): 0.036 | log2 fold change [1]: -0.009 | log2 fold change [2]: -0.029 | log2 fold change (encorafenib): -0.006 | log2 fold change [3]: 0.062 | log2 fold change (alisertib): -0.03 | log2 fold change [4]: 0.019 | log2 fold change (gefitinib): 0.046

ZBTB40 (UniProt Q9NUA8)
log2 fold change (alvocidib): 0.09 | log2 fold change (Tubastatin A): -0.089 | log2 fold change [1]: 0.03 | log2 fold change (defactinib): -0.032 | log2 fold change [2]: 0.048 | log2 fold change (alisertib): -0.187 | log2 fold change [4]: -0.038 | log2 fold change (gefitinib): -0.246

ZNF146 (UniProt Q15072)
log2 fold change [2]: 0.12
